Measurements as given in PubChem BioAssay AID1159580 (chemical genetic matrix, 2015).
Values joined by “and” are separate entries in the source; they are usually repeats but may differ in a detail not shown here. Equal entries are not always repeated. The campaign covered roughly 5,500 compounds. About 2,000 (36%) were called active. Inconclusive results (about 18%) are left out. Cut-off read from the data, not from the text of the source: active = normalized growth mostly below about 0.91 (no sharp cut-off); inconclusive = no clear call, values can overlap the other calls; inactive = mostly above about 0.92. The list shows a part of the results.

Test: chemical genetic growth profiling, strain panel (AID 1159580);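 note: tested at 20 µM; growth read once vehicle control cultures reached saturation at 30 °C; 1 = growth at the plate median or of vehicle wells; lower values mean less growth of the strain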
Settings: growth OD

Measured: normalized growth

Cc1cc(C(C)(C)C)c(O)c(C)c1CC1=NCCN1
inactive: S. cerevisiae deletion strains, locus YJR066W, strain TOR1, hits give low values 0.928 | S. cerevisiae deletion strains, locus YJR075W, strain HOC1, hits give low values 0.995 | S. cerevisiae deletion strains, locus YKL009W, strain mrt4, hits give low values 1.01 | S. cerevisiae deletion strains, locus YKL068W, hits give low values 1 | S. cerevisiae deletion strains, locus YKL085W, strain MDH1 (second series), hits give low values 1 | S. cerevisiae deletion strains, locus YKL085W, strain MDH1, hits give low values 1 | S. cerevisiae deletion strains, locus YKL160W, strain elf1, hits give low values 1.02 | S. cerevisiae deletion strains, locus YKL190W, strain CNB1, hits give low values 0.991 | S. cerevisiae deletion strains, locus YKR001C, strain vps1, hits give low values 1.02 | S. cerevisiae deletion strains, locus YKR026C, strain gcn3, hits give low values 1.01 | S. cerevisiae deletion strains, locus YKR091W, strain srl3, hits give low values 0.996 | S. cerevisiae deletion strains, locus YLL001W, strain dnm1, hits give low values 1.01 | S. cerevisiae deletion strains, locus YLL026W, hits give low values 1.02 | S. cerevisiae deletion strains, locus YLL041C, strain sdh2, hits give low values 1.01 | S. cerevisiae deletion strains, locus YLR027C, strain aat2, hits give low values 1 | S. cerevisiae deletion strains, locus YLR039C, strain RIC1, hits give low values 1.01 | S. cerevisiae deletion strains, locus YLR058C, strain SHM2, hits give low values 0.991 | S. cerevisiae deletion strains, locus YLR102C, strain apc9, hits give low values 1 | S. cerevisiae deletion strains, locus YLR113W, strain HOG1, hits give low values 0.997 | S. cerevisiae deletion strains, locus YLR221C, strain rsa3, hits give low values 1.01 | S. cerevisiae deletion strains, locus YLR258W, strain gsy2, hits give low values 1 | S. cerevisiae deletion strains, locus YLR262C, strain YPT6 (second series), hits give low values 1.02 | S. cerevisiae deletion strains, locus YLR262C, strain YPT6, hits give low values 0.974 | S. cerevisiae deletion strains, locus YLR268W, strain sec22, hits give low values 1.01 | S. cerevisiae deletion strains, locus YLR320W, strain mms22, hits give low values 1.02 | S. cerevisiae deletion strains, locus YLR330W, strain CHS5, hits give low values 0.999 | S. cerevisiae deletion strains, locus YLR342W, strain FKS1 (second series), hits give low values 0.984 | S. cerevisiae deletion strains, locus YLR342W, strain FKS1, hits give low values 1 | S. cerevisiae deletion strains, locus YLR357W, strain rsc2, hits give low values 1.02 | S. cerevisiae deletion strains, locus YLR370C, strain arc18, hits give low values 1.01 | S. cerevisiae deletion strains, locus YLR371W, strain rom2, hits give low values 1.01 | S. cerevisiae deletion strains, locus YLR384C, strain iki3, hits give low values 1.02 | S. cerevisiae deletion strains, locus YLR418C, strain cdc73, hits give low values 1.02 | S. cerevisiae deletion strains, locus YML016C, strain PPZ1, hits give low values 0.998 | S. cerevisiae deletion strains, locus YML032C, strain rad52, hits give low values 0.999 | S. cerevisiae deletion strains, locus YML120C, strain ndi1, hits give low values 1.01 | S. cerevisiae deletion strains, locus YML124C, strain tub3, hits give low values 1.02 | S. cerevisiae deletion strains, locus YMR058W, strain fet3, hits give low values 1.01 | S. cerevisiae deletion strains, locus YMR078C, strain ctf18, hits give low values 1.02 | S. cerevisiae deletion strains, locus YMR125W, strain sto1, hits give low values 1 | S. cerevisiae deletion strains, locus YMR129W, hits give low values 1 | S. cerevisiae deletion strains, locus YMR205C, strain PFK2, hits give low values 1.04 | S. cerevisiae deletion strains, locus YMR223W, strain ubp8, hits give low values 1 | S. cerevisiae deletion strains, locus YMR231W, strain pep5, hits give low values 1.01 | S. cerevisiae deletion strains, locus YMR263W, strain SAP30, hits give low values 1 | S. cerevisiae deletion strains, locus YMR307W, strain GAS1, hits give low values 0.985 and 0.998 | S. cerevisiae deletion strains, locus YNL067W, strain RPL9B, hits give low values 0.988 | S. cerevisiae deletion strains, locus YNL071W, strain lat1, hits give low values 1 | S. cerevisiae deletion strains, locus YNL128W, strain TEP1, hits give low values 0.998 and 1.04 | S. cerevisiae deletion strains, locus YNL153C, strain GIM3, hits give low values 0.996 and 1.01 | S. cerevisiae deletion strains, locus YNL175C, strain NOP13, hits give low values 1 | S. cerevisiae deletion strains, locus YNL183C, strain NPR1, hits give low values 0.936 | S. cerevisiae deletion strains, locus YNL197C, strain WHI3, hits give low values 1.01 | S. cerevisiae deletion strains, locus YNL209W, strain ssb2, hits give low values 1 | S. cerevisiae deletion strains, locus YNL224C, strain SQS1, hits give low values 1.02 | S. cerevisiae deletion strains, locus YNL233W, strain BNI4, hits give low values 1 | S. cerevisiae deletion strains, locus YNL248C, strain rpa49, hits give low values 0.997 | S. cerevisiae deletion strains, locus YNL250W, strain rad50, hits give low values 1.01 | S. cerevisiae deletion strains, locus YNL271C, strain bni1, hits give low values 1.02 | S. cerevisiae deletion strains, locus YNL298W, strain CLA4, hits give low values 0.982 | S. cerevisiae deletion strains, locus YNL307C, strain MCK1, hits give low values 1.01 | S. cerevisiae deletion strains, locus YNL322C, strain KRE1 (second series), hits give low values 1.03 | S. cerevisiae deletion strains, locus YNL322C, strain KRE1, hits give low values 0.998 | S. cerevisiae deletion strains, locus YNR049C, strain mso1, hits give low values 1.01 | S. cerevisiae deletion strains, locus YNR052C, strain pop2, hits give low values 1.02 | S. cerevisiae deletion strains, locus YOL006C, strain TOP1, hits give low values 1.01 | S. cerevisiae deletion strains, locus YOL012C, strain htz1 1.23 | S. cerevisiae deletion strains, locus YOL147C, strain pex11, hits give low values 1.01 | S. cerevisiae deletion strains, locus YOR001W, strain rrp6, hits give low values 0.97 | S. cerevisiae deletion strains, locus YOR061W, strain CKA2, hits give low values 1 | S. cerevisiae deletion strains, locus YOR069W, strain VPS5, hits give low values 0.997 | S. cerevisiae deletion strains, locus YOR070C, strain gyp1, hits give low values 1.01 | S. cerevisiae deletion strains, locus YOR080W, strain dia2, hits give low values 1 | S. cerevisiae deletion strains, locus YOR083W, strain WHI5 (second series), hits give low values 1.02 | S. cerevisiae deletion strains, locus YOR083W, strain WHI5, hits give low values 1.03 | S. cerevisiae deletion strains, locus YOR106W, strain vam3, hits give low values 1.02 | S. cerevisiae deletion strains, locus YOR136W, strain idh2, hits give low values 1 | S. cerevisiae deletion strains, locus YOR144C, strain elg1, hits give low values 1 | S. cerevisiae deletion strains, locus YOR184W, strain ser1, hits give low values 1.01 | S. cerevisiae deletion strains, locus YOR231W, strain MKK1, hits give low values 1.01 | S. cerevisiae deletion strains, locus YOR265W, strain rbl2, hits give low values 1 | S. cerevisiae deletion strains, locus YOR270C, strain vph1, hits give low values 1.01 | S. cerevisiae deletion strains, locus YOR290C, strain snf2, hits give low values 1.03 | S. cerevisiae deletion strains, locus YOR316C, strain cot1, hits give low values 1 | S. cerevisiae deletion strains, locus YPL051W, strain arl3, hits give low values 1.02 | S. cerevisiae deletion strains, locus YPL055C, strain LGE1, hits give low values 0.983 | S. cerevisiae deletion strains, locus YPL078C, strain atp4, hits give low values 1.01 | S. cerevisiae deletion strains, locus YPL106C, strain sse1, hits give low values 1.04 | S. cerevisiae deletion strains, locus YPL240C, strain hsp82, hits give low values 0.994 | S. cerevisiae deletion strains, locus YPL256C, strain CLN2, hits give low values 0.961 | S. cerevisiae deletion strains, locus YPR119W, strain clb2, hits give low values 1 | S. cerevisiae deletion strains, locus YPR141C, strain kar3, hits give low values 1.01 | S. cerevisiae deletion strains, locus YPR163C, strain tif3, hits give low values 1.02 | S. cerevisiae deletion strains, locus YPR167C, strain met16, hits give low values 1.01 | S. cerevisiae deletion strains, strain wtn01, hits give low values 1.01 | S. cerevisiae strains, strain wild type, hits give low values 0.984
